One assay relates to CRL-7250. The assay is described as follows: Cytotoxic Profiling of Annotated Libraries Using Quantitative High-Throughput Screening (AID 1296008). For max response: % is set by controls: 0 for no effect and ±100 for the full control effect. Note: potency is the fitted concentration of half-maximal effect. The settings on record: Five cell lines viability, CellTiter-Glo ATP luminescence, 48-72 h; max response: stronger effect = lower value. The method, boiled down:
(§1)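 Compounds were pin-transferred onto cells and incubated 48 or 72 hr at 37 degree Celsius, 95% humidity. CellTiter-Glo was added, plates sat 10 min at room temperature, then ATP-coupled luminescence was imaged as the viability read-out.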
On the technique in general: ATP-based viability assays read luminescence as a measure of living cells.

A further assay concerns HEK293. The description is as above. The conditions noted are these: Five cell lines viability, CellTiter-Glo ATP luminescence, 48-72 h; max response: stronger effect = lower value. An outline of the steps:
as §1

In assay [1] the test system is HaCat. Described as above. The settings on record: Five cell lines viability, CellTiter-Glo ATP luminescence, 48-72 h; max response: stronger effect = lower value. The method, boiled down:
as §1

The next assay relates to KB-3-1. Described as above. The conditions noted are these: Five cell lines viability, CellTiter-Glo ATP luminescence, 48-72 h; max response: stronger effect = lower value. An outline of the steps:
as §1

Assay [2] has as its system NIH3T3. The description is as above. The settings on record: Five cell lines viability, CellTiter-Glo ATP luminescence, 48-72 h; max response: stronger effect = lower value. An outline of the steps:
as §1

The subject of a further assay is MCC-13. The assay is described as follows: qHTS assay to identify novel small-molecules to repurpose for Merkel cell carcinoma treatment (AID 1296009). Note: potency is the fitted concentration of half-maximal effect. The settings on record: MCC and control cell lines, CellTiter-Glo viability, 72 h; series mostly up to 46 µM. The method, boiled down: (§2)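 Cells exposed to NPC (8-point) and MIPE (11-point) compound dilutions for 72 hr at 37 degree celsius; viability read by CellTiter-Glo luminescence, normalized to no-cell and DMSO in-plate controls.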

For another assay, the system named is MKL-1. The assay is described as above. The settings on record: MCC and control cell lines, CellTiter-Glo viability, 72 h; series mostly up to 46 µM. The method, boiled down:
as §2

A further assay relates to MKL-2. The assay is described as above. The settings on record: MCC and control cell lines, CellTiter-Glo viability, 72 h; series mostly up to 46 µM. The method, boiled down: as §2
A further assay deals with UISO. Described as above. The settings on record: MCC and control cell lines, CellTiter-Glo viability, 72 h; series mostly up to 46 µM. The method, boiled down:
as §2

The test system of a further assay is WaGa. The assay is described as above. The settings on record: MCC and control cell lines, CellTiter-Glo viability, 72 h; series mostly up to 46 µM. The method, boiled down: as §2
The test system of another assay is PC49. The assay is described as follows: qHTS profiling for inhibitors of Plasmodium falciparum proliferation (AID 504749).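 Note: 0% = DMSO vehicle and full inhibition = artemisinin control.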 The conditions noted are these: P. falciparum in erythrocytes, SYBR Green DNA, 72 h; series mostly up to 28.7 µM. An outline of the steps:
(§3)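 P. falciparum-infected erythrocytes (0.3% parasitemia, 2.5% hematocrit final) were exposed to compounds for 72 h at 37 C in 5% CO2, then lysed with SYBR Green buffer overnight at room temperature; parasite DNA fluorescence was normalized to artemisinin and DMSO controls.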

The test system of the next assay is SC27B. Described as above. The settings on record: P. falciparum in erythrocytes, SYBR Green DNA, 72 h; series mostly up to 28.7 µM. The method, boiled down:
as §3

The next assay concerns TAB109. The description is as above. The settings on record: P. falciparum in erythrocytes, SYBR Green DNA, 72 h; series mostly up to 28.7 µM. The method, boiled down:
as §3

The subject of another assay is TAB165. Described as above. The conditions noted are these: P. falciparum in erythrocytes, SYBR Green DNA, 72 h; series mostly up to 28.7 µM. An outline of the steps: as §3
Another assay deals with W2. The description is as above. The settings on record: P. falciparum in erythrocytes, SYBR Green DNA, 72 h; series mostly up to 28.7 µM. The method, boiled down: as §3
A further assay has as its system TAB113. The assay is described as above. The conditions noted are these: P. falciparum in erythrocytes, SYBR Green DNA, 72 h; series mostly up to 28.7 µM. The method, boiled down: as §3
Assay [3] relates to HACAT. The assay is described as follows: qHTS assay to identify novel small-molecules to repurpose for Merkel cell carcinoma treatment (AID 1296009). Note: potency is the fitted concentration of half-maximal effect. The conditions noted are these: MCC and control cell lines, CellTiter-Glo viability, 72 h; at 44.8 µM (top of the series) unless noted. The method, boiled down:
as §2
For orientation: In qHTS, concentration-response curves come from the screen itself.

In the next assay the test system is HEK293T. Described as above. The conditions noted are these: MCC and control cell lines, CellTiter-Glo viability, 72 h; at 44.8 µM (top of the series) unless noted. The method, boiled down: as §2
The test system of a further assay is MCC-26. The description is as above. The settings on record: MCC and control cell lines, CellTiter-Glo viability, 72 h; series mostly up to 46 µM. The method, boiled down: as §2
Assay [4] concerns NIH3T3. The description is as above. The settings on record: MCC and control cell lines, CellTiter-Glo viability, 72 h; at 44.8 µM (top of the series) unless noted. An outline of the steps: as §2

The structures appear in SMILES notation. Several values for one entry are separate records, joined by “and”; a condition that tells them apart may be missing. Equal entries are not always repeated. Results filed as inconclusive are left out. Some structures have more than one record in an assay (separate samples or runs), and their calls can disagree. Activity calls are given as the source filed them. Calls come from the whole dose curve; as a rule, active = well fitted inhibition curve with a large enough effect; inconclusive = small, poorly fitted or top-dose-only effect; inactive = flat fitted curve, though single readings scatter.
Note: nearly all actives have a fitted effect of over 60% in size.

Take `C[C@@H](CN1CC(=O)NC(=O)C1)N1CC(=O)NC(=O)C1`: the Potency is 0.148 µM (active) with CRL-7250; 0.235 µM (active) in the assay on HEK293; 23.5 µM (active) with HaCat [1]; 0.187 µM (active) in the assay with NIH3T3 [2]; “inactive and 5.9 µM (active)” with MKL-1; “inactive and 3.72 µM (active)” in the assay on WaGa. Besides, the max response is 0.572% (inactive) with CRL-7250, -7.01% (inactive) in the assay on HaCat [1] and 7.8% (inactive) with KB-3-1. Also, the Potency result in the assay on MCC-13, with MKL-2 and in the assay with UISO was “inactive” throughout.
As for `CC(C)Cn1cnc2c(N)nc3ccccc3c21`, the Potency result with PC49, with SC27B, with TAB109, with TAB165, in the assay on W2 and with MCC-13 was “inactive” in each case. Moreover, the Potency result in the assay with MKL-1, in the assay with MKL-2 and in the assay on UISO was “inactive” each time. Further, the max response with CRL-7250 is -12.7% (inactive); in the assay with HEK293, -0.0078% (inactive); in the assay on HaCat [1], -15.1% (inactive) and -54.5% (inactive); with KB-3-1 it was -6.03% (inactive) and -18.1% (inactive); in the assay with NIH3T3 [2], -4.24% (inactive) and -9.09% (inactive). In addition, the outcome with CRL-7250 was inactive. In addition, the Potency entry with WaGa is “inactive and 20.9 µM (active)”.
`CNS(=O)(=O)Cc1ccc2[nH]cc(CCN(C)C)c2c1`: the Potency result in the assay on PC49, in the assay with SC27B, with TAB109, in the assay on TAB113, with TAB165 and in the assay with MCC-13 was “inactive” in each case. Also, the Potency entry in the assay with MCC-26, with MKL-1, with MKL-2, in the assay on UISO and with WaGa was “inactive” in each case. The max response was -6.22% (inactive) in the assay with CRL-7250; 2.84% (inactive) in the assay on HEK293; -7.88% (inactive) and 1.69% (inactive) in the assay on KB-3-1; -1.5% (inactive) in the assay with NIH3T3 [2]. Further, the result in the assay with CRL-7250, in the assay with HEK293, in the assay with HaCat [1], in the assay on NIH3T3 [2], in the assay on HACAT [3] and in the assay with HEK293T was inactive. The molecule was called inactive in the assay on NIH3T3 [4].
For `CS(=O)(=O)c1ccc([C@@H](O)[C@@H](CO)NC(=O)C(Cl)Cl)cc1`, the max response is -2.94% (inactive) in the assay with CRL-7250; 4.09% (inactive) with HaCat [1]; -5.5% (inactive) in the assay with KB-3-1; 1.24% (inactive) and 2.73% (inactive) with NIH3T3 [2]. For the same molecule, the result with CRL-7250, in the assay with HaCat [1] and in the assay on HACAT [3] was inactive. Also, the Potency in the assay with HEK293 was 2.99 µM (active). Moreover, the Potency entry in the assay with MCC-13, in the assay with MCC-26, in the assay on MKL-1, in the assay with MKL-2, in the assay on UISO and in the assay on WaGa was “inactive” in each case.
As for `CC(C)OC(=O)OCOP(=O)(CO[C@H](C)Cn1cnc2c(N)ncnc21)OCOC(=O)OC(C)C`, the max response is -6.19% (inactive) in the assay on CRL-7250; -4.37% (inactive) in the assay with HEK293; -4.05% (inactive) and -25.8% (inactive) in the assay on NIH3T3 [2]. Also, the molecule was classed as inactive with CRL-7250, with HEK293, in the assay with HaCat [1], with KB-3-1, with HACAT [3] and with HEK293T. For the same molecule, the Potency entry in the assay on MCC-13, with MCC-26, in the assay on MKL-1, in the assay with MKL-2 and in the assay with WaGa was “inactive” throughout.
Regarding `CC1=NN(c2ccccc2)C(=O)C1`, the Potency result in the assay with PC49, in the assay with SC27B, in the assay with TAB109, in the assay on TAB113, with TAB165 and with MCC-13 was “inactive” each time. The Potency entry in the assay on MCC-26, in the assay on MKL-1, in the assay with MKL-2, in the assay with UISO and in the assay with WaGa was “inactive” in each case. Besides, the max response with CRL-7250 was -10.4% (inactive) and -10.5% (inactive); in the assay on HEK293, -7.12% (inactive) and -3.41% (inactive) and -4.46% (inactive); in the assay with HaCat [1] it was -6.55% (inactive); in the assay with KB-3-1 it was 3.2% (inactive); in the assay with NIH3T3 [2], 2.82% (inactive). In addition, the outcome with CRL-7250, with HaCat [1], in the assay with KB-3-1, with NIH3T3 [2], with HACAT [3] and with NIH3T3 [4] was inactive.
For `O=C(O)c1cccnc1`, the Potency with CRL-7250 was 16.6 µM (active); with HEK293 it was 2.64 µM (active). Moreover, the max response was 0.94% (inactive) with CRL-7250; -12.4% (inactive) in the assay with HEK293; -6.32% (inactive) in the assay with HaCat [1]; 23.8% (inactive) and 4.59% (inactive) in the assay with KB-3-1; -0.396% (inactive) and 0.818% (inactive) in the assay on NIH3T3 [2]. The Potency entry in the assay with MCC-13, in the assay on MCC-26, with MKL-1, in the assay with MKL-2, with UISO and in the assay on WaGa was “inactive” in each case.
`CCOC(=O)[C@H](CCc1ccccc1)N[C@H]1CS[C@H](c2cccs2)CN(CC(=O)O)C1=O`: the Potency entry in the assay with PC49, with TAB109, in the assay with TAB113, with MCC-13 and in the assay with UISO was “inactive” throughout. Besides, the max response in the assay with CRL-7250 was -9.28% (inactive); in the assay on HEK293 it was 4.3% (inactive); with HaCat [1] it was 4.5% (inactive); in the assay on KB-3-1 it was 4.95% (inactive); in the assay with NIH3T3 [2], 3.22% (inactive) and 0.311% (inactive). The outcome with CRL-7250, in the assay on HEK293, with HaCat [1], with HACAT [3] and in the assay with HEK293T was inactive. In addition, the Potency entry was “inactive and 5.26 µM (active)” in the assay with MKL-1; “inactive and 1.05 µM (active)” in the assay with MKL-2; “inactive and 469 nM (active)” in the assay on WaGa.
In the case of `NS(=O)(=O)c1cc2c(cc1Cl)NC(C(Cl)Cl)NS2(=O)=O` (stereo unspecified), the max response is -3.96% (inactive) with CRL-7250; -0.123% (inactive) with HEK293; -16.1% (inactive) in the assay on HaCat [1]; 9.97% (inactive) in the assay with KB-3-1; 3.32% (inactive) and -1.25% (inactive) with NIH3T3 [2]. Further, the result in the assay with CRL-7250, in the assay on HEK293, in the assay on HaCat [1], in the assay on KB-3-1, in the assay on HACAT [3] and in the assay on HEK293T was inactive. Besides, the Potency result in the assay with MCC-13, in the assay on MCC-26, in the assay with MKL-1, in the assay on MKL-2, with UISO and with WaGa was “inactive” each time.
Turning to `CCC(C)(C)c1ccc(CC(C)CN2C[C@@H](C)O[C@@H](C)C2)cc1` (stereo partly specified), the Potency entry in the assay with PC49, in the assay on SC27B, with TAB109, with TAB113, with TAB165 and with MCC-13 was “inactive” throughout. Besides, the Potency entry with MCC-26, in the assay with MKL-1, in the assay with MKL-2, in the assay with UISO and in the assay with WaGa was “inactive” in each case. For the same molecule, the max response in the assay on CRL-7250 is 0.576% (inactive); in the assay on HEK293 it was -0.508% (inactive) and -3.77% (inactive); in the assay on KB-3-1, 0.53% (inactive) and -5.13% (inactive); in the assay on NIH3T3 [2] it was 3.97% (inactive) and -6% (inactive). Further, the call with CRL-7250, with HaCat [1] and with HACAT [3] was inactive.

Source of the values: PubChem BioAssay (NCATS).
